Laboratory results: the supplement of paper PMC10498489
Hit rate of the full screen: of about 2,300 compounds, about 330 (14%) showed activity. Only a sample is shown. Unmarked numbers belong to inactive results.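 The calls were made as follows: active = median modified Z-score above 1.96; inactive = 1.96 or below.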

tested on: HepG2 Srxn1-GFP reporter cells (+30 nM CDDO-Me); assay: Srxn1-GFP intensity median modified Z-score relative to plate median; higher = stronger NRF2 / oxidative stress reporter activation, active = hit call of the paper; conditions: 10 µM; exposure time: 24h
Summary of the method: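 HepG2 Srxn1-GFP BAC reporter cells were seeded at 20,000 per well in 96-well plates and co-exposed for 24 h to compound at 10 μM and an NRF2 activator at 30 nM, with DMSO at ≤0.1%, in three replicate plates. Cells were fixed with formaldehyde, stained with Hoechst and imaged by confocal microscopy, and cytoplasmic GFP was measured per cell, with images holding under 100 cells discarded. The reported value is the median over replicates of each plate's modified Z-score of GFP intensity. For this score, scaling used 1.4826 × median absolute deviation.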

| Compound | Srxn1-GFP intensity median modified Z-score |
| --- | --- |
| O=C(O)/C=C/C(=O)O [euspeclibcmpd2444] | -0.338 |
| CCCCCCOc1ccccc1C(N)=O [euspeclibcmpd1139] | 0.59 |
| O=C(O[C@@H]1Cc2c(O)cc(O)cc2O[C@@H]1c1cc(O)c(O)c(O)c1-c1c([C@H]2Oc3cc(O)cc(O)c3C[C@H]2OC(=O)c2cc(O)c(O)c(O)c2)cc(O)c(O)c1O)c1cc(O)c(O)c(O)c1 [euspeclibcmpd2312] | -0.214 |
| COc1ccc(-c2coc3cc(O)ccc3c2=O)c(O)c1O [euspeclibcmpd1422] | -0.526 |
| CCN(CC)CCOc1ccc(/C(=C(\Cl)c2ccccc2)c2ccccc2)cc1 [euspeclibcmpd69] | -1.55 |
| Cc1ccc2cccc(OC(=O)c3ccccc3)c2n1 | 1.25 |
| CN(C/C=C/C#CC(C)(C)C)Cc1cccc2ccccc12 [euspeclibcmpd767] | 3.24 (active) |
| CCCCC(=O)N(Cc1ccc(-c2ccccc2-c2nn[nH]n2)cc1)C(C(=O)O)C(C)C (stereo not given) [euspeclibcmpd719] | -1.02 |
| CC(=O)OC1CCC2(C)C3CC(=O)C4(C)C(CC5OC6(CCC(C)CO6)[C@@H](C)C54)C3CC[C@H]2C1 (stereo not given in full) [euspeclibcmpd1545] | -0.224 |
| CC(=O)C1(O)CCC2C3CC(C)=C4CC(=O)C=CC4(C)C3(F)C(O)CC21C (stereo not given) [euspeclibcmpd1970] | -0.646 |
| N#CC(c1ccc(Cl)cc1)c1c(Cl)cc(-n2ncc(=O)[nH]c2=O)cc1Cl (stereo not given) [euspeclibcmpd478] | 15 (active) |
| COc1ccc(=NS(=O)(=O)c2ccc(N)cc2)[nH]n1 [euspeclibcmpd409] | -0.327 |
| C[C@@H]1CC[C@@]2(OC1)OC1CC3C4CC=C5C[C@@H](O)CC[C@]5(C)C4CC[C@]3(C)C1[C@@H]2C (stereo not given in full) [euspeclibcmpd1355] | -0.393 |
| CCc1[nH]c(=N)[nH]c(=N)c1-c1ccc(Cl)cc1 [euspeclibcmpd259] | 1.02 |
| N=c1[nH]cnc2[nH]cnc12 [euspeclibcmpd349] | -0.183 |
| CC(C)C(=O)C1C(=O)O[C@@H](c2ccoc2)[C@]2(C)C(O)[C@@H](O)[C@@]34OC5(C)OC67CC(C)(C(O)[C@]6(O)[C@@H](O)[C@]3(O5)C12)[C@H](CC(=O)O)[C@]74C (stereo not given in full) [euspeclibcmpd1385] | -0.12 |
| Oc1ccc(C=Cc2cc(O)cc(O)c2)cc1 [euspeclibcmpd1411] | 12.1 (active) |
| CS(=O)(=O)c1ccc([C@H](O)[C@H](CF)NC(=O)C(Cl)Cl)cc1 [euspeclibcmpd827] | -0.193 |
| COC(=O)N=c1[nH]c2ccc(C(=O)c3ccc(F)cc3)cc2[nH]1 [euspeclibcmpd2318] | 8.09 (active) |
| C[C@@H]1CC2C3CC(F)=C4CC(=O)C=C[C@]4(C)[C@@]3(F)[C@@H](O)C[C@]2(C)[C@@]1(O)C(=O)COC(=O)C(C)(C)C (stereo not given in full) [euspeclibcmpd128] | -0.646 |
| CCn1c2cc(=N)ccc-2c2ccc(N)cc2c1-c1ccccc1 [euspeclibcmpd1148] | 4.33 (active) |
| COC(=O)[C@H]1[C@H]2C[C@@H]3c4[nH]c5cc(OC)ccc5c4CCN3C[C@H]2C[C@@H](OC(=O)c2cc(OC)c(OC)c(OC)c2)[C@@H]1OC [euspeclibcmpd2385] | 6.53 (active) |
| O=c1c(-c2ccc(Br)cc2)coc2cc(O)ccc12 | 0.373 |
| CC(=O)OCC(=O)[C@@]1(O)CCC2C3CC=C4CC(=O)C=C[C@]4(C)[C@@]3(F)[C@@H](O)C[C@@]21C (stereo not given in full) [euspeclibcmpd2402] | -0.201 |
| CCCCC(=O)O[C@]1(C(=O)CO)CCC2C3CC=C4CC(=O)CC[C@]4(C)C3[C@@H](O)C[C@@]21C (stereo not given in full) [euspeclibcmpd786] | -0.698 |
| O=c1c(-c2ccc(O)cc2)coc2cc(O)cc(O)c12 [euspeclibcmpd1252] | 7.05 (active) |
| COC(C)(C)CCC[C@H](C)C=CC=C(C)CC(=O)OC(C)C [euspeclibcmpd1162] | 0.521 |
| N=C(N)SCCN [euspeclibcmpd1761] | 3.8 (active) |
| COc1cc(-c2coc3cc(OCc4ccccc4)c(OC)c(O)c3c2=O)cc(OCc2ccccc2)c1OC [euspeclibcmpd1942] | -0.32 |
| O=C(O)C(O)C(O)C(O)C(O)C(=O)O (stereo not given) [euspeclibcmpd2053] | -0.466 |
